The record followed here is paper PMC7862700, “An all-to-all approach to the identification of sequence-specific readers for epigenetic DNA modifications on cytosine”.

Common to all, as to experiment: DAPPL (digital affinity profiling via proximity ligation, sequencing); 10 mM Tris-HCl pH 7.5, 50 mM NaCl, 1 mM DTT, 4% glycerol, room temperature, 30 min; GST-TFs on glutathione beads, 16-mer random dsDNA library, 0.1% formaldehyde crosslink after washing; high values mean tight binding
One assay has as its target T1, FEV (Homo sapiens, UniProt Q99581 1-238).
T1 sequence: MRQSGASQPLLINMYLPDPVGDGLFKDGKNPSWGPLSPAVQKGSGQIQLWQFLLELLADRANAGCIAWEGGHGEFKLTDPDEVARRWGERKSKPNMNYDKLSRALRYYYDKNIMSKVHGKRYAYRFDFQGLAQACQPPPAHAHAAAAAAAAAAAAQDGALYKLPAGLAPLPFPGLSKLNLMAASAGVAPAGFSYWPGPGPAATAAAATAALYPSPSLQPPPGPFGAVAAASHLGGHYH
The conditions noted are these: protein: recombinant; tags: N-terminal GST; dsDNA, one strand shown. The gist of the method:
(§1)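 Human transcription factors were made in yeast as GST fusions, captured on glutathione beads and barcoded with DNA. With a tag-only sample included, the pool was incubated with 200 nmole of a random double-stranded 16-mer DNA library in Tris/NaCl/DTT/glycerol buffer at room temperature for 30 min, then crosslinked with 0.1% formaldehyde after washing, ligated by proximity, amplified and sequenced. For binding signal, each hexamer's read frequency for a factor is divided by its frequency for the tag-only sample.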

Another assay addresses ETV5 (Homo sapiens, UniProt P41161 1-510). The conditions noted are these: protein: recombinant; tags: N-terminal GST; dsDNA, one strand shown. The gist of the method:
as §1

Another assay addresses HSF1 (Homo sapiens, UniProt Q00613 1-529). The conditions noted are these: protein: recombinant; tags: N-terminal GST; chain copies: 3; dsDNA, one strand shown. The gist of the method:
as §1

A further assay concerns the target T2, SPIC (Homo sapiens, UniProt Q8N5J4 1-248).
T2 sequence: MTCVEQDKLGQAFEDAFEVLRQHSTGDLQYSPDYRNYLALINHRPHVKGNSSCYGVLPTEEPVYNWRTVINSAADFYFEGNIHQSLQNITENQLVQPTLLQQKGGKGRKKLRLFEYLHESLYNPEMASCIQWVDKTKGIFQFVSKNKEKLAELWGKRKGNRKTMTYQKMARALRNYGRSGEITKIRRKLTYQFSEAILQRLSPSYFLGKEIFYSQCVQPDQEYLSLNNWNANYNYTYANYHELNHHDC
Particulars: protein: recombinant; tags: N-terminal GST; dsDNA, one strand shown. The gist of the method:
as §1

For another assay, the target named is ELF4 (Homo sapiens, UniProt Q99607 1-663). The conditions noted are these: protein: recombinant; tags: N-terminal GST; dsDNA, one strand shown. The gist of the method:
as §1

The target of a further assay is T3, ELK4 (Homo sapiens, UniProt P28324-2 1-405).
T3 sequence: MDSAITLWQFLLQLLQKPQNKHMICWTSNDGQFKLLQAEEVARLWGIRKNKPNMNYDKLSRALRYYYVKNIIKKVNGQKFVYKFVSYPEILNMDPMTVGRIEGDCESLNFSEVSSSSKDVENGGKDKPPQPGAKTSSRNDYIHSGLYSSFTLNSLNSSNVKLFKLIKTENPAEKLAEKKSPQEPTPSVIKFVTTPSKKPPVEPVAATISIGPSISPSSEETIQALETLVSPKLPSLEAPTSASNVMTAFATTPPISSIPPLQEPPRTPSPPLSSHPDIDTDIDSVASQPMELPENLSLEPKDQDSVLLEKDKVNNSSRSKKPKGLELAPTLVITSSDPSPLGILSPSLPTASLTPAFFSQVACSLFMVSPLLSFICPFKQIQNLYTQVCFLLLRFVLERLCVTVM
The conditions noted are these: protein: recombinant; tags: N-terminal GST; dsDNA, one strand shown. The procedure, abridged: as §1

In another assay the target is T4, ETV2 (Homo sapiens, UniProt O00321 1-342).
T4 sequence: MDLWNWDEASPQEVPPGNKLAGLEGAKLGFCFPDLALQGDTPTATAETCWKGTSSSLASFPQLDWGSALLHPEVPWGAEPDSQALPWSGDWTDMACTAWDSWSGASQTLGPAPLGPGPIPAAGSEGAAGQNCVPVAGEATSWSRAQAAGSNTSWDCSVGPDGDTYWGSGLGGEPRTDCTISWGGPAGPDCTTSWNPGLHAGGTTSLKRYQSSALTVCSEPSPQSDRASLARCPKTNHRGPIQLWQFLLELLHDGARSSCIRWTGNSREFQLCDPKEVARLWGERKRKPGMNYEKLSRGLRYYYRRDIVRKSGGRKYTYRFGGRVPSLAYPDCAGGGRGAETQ
The conditions noted are these: protein: recombinant; tags: N-terminal GST; dsDNA, one strand shown. The procedure, abridged:
as §1

The target in a further assay is T5, ELF3 (Homo sapiens, UniProt P78545 1-371).
T5 sequence: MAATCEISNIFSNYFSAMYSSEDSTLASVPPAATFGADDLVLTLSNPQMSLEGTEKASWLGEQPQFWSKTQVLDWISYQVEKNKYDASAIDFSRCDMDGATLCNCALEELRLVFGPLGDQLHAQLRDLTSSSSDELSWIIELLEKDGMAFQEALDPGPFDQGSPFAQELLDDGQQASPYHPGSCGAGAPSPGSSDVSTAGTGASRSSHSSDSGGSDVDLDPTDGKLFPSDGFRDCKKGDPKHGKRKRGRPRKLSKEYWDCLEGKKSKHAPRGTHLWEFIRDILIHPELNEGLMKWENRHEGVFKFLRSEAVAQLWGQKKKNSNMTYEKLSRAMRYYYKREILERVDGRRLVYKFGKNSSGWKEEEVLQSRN
The conditions noted are these: protein: recombinant; tags: N-terminal GST; dsDNA, one strand shown. The procedure, abridged: as §1

A further assay has as its target CRX (Homo sapiens, UniProt O43186 1-299). The conditions noted are these: protein: recombinant; tags: N-terminal GST; dsDNA, one strand shown. The gist of the method:
as §1

In the next assay the target is ETV1 (Homo sapiens, UniProt P50549 1-477). The conditions noted are these: protein: recombinant; tags: N-terminal GST; dsDNA, one strand shown. The procedure, abridged: as §1
In another assay the target is T6, ERF (Homo sapiens, UniProt P50548 1-548).
T6 sequence: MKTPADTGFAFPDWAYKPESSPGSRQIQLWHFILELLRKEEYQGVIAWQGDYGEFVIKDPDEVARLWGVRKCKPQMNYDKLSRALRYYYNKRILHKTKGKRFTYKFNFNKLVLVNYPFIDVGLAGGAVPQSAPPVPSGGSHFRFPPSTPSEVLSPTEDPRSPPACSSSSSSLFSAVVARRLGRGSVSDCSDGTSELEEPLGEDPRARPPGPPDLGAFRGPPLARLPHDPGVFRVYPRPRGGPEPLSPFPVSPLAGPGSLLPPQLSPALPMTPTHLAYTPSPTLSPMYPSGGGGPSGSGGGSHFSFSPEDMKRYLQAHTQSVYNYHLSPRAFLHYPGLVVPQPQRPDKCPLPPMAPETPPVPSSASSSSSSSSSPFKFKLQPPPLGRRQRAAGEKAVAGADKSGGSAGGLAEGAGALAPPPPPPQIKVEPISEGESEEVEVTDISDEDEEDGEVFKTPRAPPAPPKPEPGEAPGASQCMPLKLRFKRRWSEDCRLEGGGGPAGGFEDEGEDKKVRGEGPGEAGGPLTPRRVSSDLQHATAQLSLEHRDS
Particulars: protein: recombinant; tags: N-terminal GST; dsDNA, one strand shown. The gist of the method: as §1

A further assay concerns the target T7, ETV3L (Homo sapiens, UniProt Q6ZN32 1-361).
T7 sequence: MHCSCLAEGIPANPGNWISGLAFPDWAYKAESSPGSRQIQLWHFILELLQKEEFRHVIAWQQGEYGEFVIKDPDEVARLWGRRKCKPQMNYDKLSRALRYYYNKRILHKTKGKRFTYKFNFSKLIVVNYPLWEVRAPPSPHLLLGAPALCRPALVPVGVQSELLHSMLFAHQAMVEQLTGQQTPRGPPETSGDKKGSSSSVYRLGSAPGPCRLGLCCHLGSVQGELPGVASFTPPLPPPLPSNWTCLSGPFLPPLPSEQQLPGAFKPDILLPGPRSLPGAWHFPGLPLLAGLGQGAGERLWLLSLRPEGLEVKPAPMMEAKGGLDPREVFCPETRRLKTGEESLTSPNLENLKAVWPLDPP
Particulars: protein: recombinant; tags: N-terminal GST; dsDNA, one strand shown. The gist of the method: as §1

Another assay concerns the target T8, ETS2 (Homo sapiens, UniProt P15036 1-469).
T8 sequence: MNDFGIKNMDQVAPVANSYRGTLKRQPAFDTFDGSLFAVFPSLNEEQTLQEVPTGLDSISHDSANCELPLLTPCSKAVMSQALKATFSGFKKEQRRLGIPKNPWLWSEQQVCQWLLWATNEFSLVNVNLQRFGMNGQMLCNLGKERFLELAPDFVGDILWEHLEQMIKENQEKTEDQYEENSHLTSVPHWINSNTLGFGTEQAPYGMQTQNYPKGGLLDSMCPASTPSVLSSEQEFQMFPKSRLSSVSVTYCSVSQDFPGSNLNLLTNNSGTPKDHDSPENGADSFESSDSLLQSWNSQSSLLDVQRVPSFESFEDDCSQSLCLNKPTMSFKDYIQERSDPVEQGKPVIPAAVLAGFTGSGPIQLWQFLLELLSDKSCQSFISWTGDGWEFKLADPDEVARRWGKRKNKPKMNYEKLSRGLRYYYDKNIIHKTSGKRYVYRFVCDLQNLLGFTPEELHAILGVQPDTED
The conditions noted are these: protein: recombinant; tags: N-terminal GST; dsDNA, one strand shown. The procedure, abridged:
as §1

A further assay deals with T9, SPDEF (Homo sapiens, UniProt O95238 1-335).
T9 sequence: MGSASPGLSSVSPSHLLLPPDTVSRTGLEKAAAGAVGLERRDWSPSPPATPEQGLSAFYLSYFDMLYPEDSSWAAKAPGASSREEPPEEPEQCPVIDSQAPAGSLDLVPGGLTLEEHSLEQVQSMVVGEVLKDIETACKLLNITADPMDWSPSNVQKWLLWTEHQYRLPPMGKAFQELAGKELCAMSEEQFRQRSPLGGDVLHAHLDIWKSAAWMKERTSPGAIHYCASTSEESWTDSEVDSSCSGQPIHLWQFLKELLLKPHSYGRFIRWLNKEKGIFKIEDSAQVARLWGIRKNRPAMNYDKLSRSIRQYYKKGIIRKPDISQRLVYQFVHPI
The conditions noted are these: protein: recombinant; tags: N-terminal GST; dsDNA, one strand shown. The gist of the method:
as §1

The next assay addresses T10, ETV7 (Homo sapiens, UniProt Q9Y603 1-341).
T10 sequence: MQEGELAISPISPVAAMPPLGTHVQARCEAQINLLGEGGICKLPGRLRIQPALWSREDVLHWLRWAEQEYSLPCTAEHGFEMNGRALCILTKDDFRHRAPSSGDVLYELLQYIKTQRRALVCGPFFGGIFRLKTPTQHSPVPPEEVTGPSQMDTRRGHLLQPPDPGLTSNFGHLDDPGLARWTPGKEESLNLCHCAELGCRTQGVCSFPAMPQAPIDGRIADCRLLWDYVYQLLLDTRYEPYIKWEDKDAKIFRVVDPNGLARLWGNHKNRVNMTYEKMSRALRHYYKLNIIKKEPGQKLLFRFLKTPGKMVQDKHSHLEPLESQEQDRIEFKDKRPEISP
Particulars: protein: recombinant; tags: N-terminal GST; dsDNA, one strand shown. The procedure, abridged: as §1

Another assay deals with T11, ELF5 (Homo sapiens, UniProt Q9UKW6-2 1-255).
T11 sequence: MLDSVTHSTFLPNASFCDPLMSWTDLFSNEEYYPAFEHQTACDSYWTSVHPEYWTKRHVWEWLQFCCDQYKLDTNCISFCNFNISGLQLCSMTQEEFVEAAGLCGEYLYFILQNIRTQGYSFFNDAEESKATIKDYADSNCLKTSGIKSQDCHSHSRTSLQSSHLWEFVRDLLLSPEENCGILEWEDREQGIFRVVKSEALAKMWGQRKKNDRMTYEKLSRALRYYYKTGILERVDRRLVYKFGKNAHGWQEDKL
Particulars: protein: recombinant; tags: N-terminal GST; dsDNA, one strand shown. The procedure, abridged: as §1

Another assay concerns the target T12, ETV3 (Homo sapiens, UniProt P41162-2 1-143).
T12 sequence: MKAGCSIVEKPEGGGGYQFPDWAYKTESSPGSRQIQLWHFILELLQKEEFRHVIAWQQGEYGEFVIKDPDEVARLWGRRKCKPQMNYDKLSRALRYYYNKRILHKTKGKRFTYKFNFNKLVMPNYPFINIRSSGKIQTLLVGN
The conditions noted are these: protein: recombinant; tags: N-terminal GST; dsDNA, one strand shown. The gist of the method: as §1

For another assay, the target named is ETV6 (Homo sapiens, UniProt P41212 1-452). The conditions noted are these: protein: recombinant; tags: N-terminal GST; dsDNA, one strand shown. The gist of the method:
as §1

CRX, sequence (O43186 whole entry): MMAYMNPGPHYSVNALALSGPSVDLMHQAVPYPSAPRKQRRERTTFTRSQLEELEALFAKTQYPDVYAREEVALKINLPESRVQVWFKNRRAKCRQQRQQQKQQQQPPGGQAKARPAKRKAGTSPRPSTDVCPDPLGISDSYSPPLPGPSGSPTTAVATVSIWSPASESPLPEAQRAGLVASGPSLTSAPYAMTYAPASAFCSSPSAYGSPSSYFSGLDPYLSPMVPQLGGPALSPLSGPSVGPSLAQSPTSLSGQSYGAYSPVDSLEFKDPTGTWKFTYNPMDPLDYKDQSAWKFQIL
ETV5, sequence (P41161 whole entry): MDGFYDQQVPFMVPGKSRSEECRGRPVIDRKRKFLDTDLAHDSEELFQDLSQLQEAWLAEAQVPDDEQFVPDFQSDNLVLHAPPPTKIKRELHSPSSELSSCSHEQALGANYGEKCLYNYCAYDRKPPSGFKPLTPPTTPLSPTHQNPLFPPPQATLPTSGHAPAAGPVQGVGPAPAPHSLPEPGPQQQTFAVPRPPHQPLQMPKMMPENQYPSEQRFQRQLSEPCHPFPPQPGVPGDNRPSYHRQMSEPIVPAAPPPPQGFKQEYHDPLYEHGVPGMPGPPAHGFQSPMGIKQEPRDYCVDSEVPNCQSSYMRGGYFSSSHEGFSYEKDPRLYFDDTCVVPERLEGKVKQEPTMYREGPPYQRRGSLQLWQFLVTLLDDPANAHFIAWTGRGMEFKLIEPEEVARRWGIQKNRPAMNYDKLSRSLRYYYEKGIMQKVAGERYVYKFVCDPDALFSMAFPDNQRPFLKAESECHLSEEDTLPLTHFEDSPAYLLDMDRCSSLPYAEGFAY
HSF1, sequence (Q00613 whole entry): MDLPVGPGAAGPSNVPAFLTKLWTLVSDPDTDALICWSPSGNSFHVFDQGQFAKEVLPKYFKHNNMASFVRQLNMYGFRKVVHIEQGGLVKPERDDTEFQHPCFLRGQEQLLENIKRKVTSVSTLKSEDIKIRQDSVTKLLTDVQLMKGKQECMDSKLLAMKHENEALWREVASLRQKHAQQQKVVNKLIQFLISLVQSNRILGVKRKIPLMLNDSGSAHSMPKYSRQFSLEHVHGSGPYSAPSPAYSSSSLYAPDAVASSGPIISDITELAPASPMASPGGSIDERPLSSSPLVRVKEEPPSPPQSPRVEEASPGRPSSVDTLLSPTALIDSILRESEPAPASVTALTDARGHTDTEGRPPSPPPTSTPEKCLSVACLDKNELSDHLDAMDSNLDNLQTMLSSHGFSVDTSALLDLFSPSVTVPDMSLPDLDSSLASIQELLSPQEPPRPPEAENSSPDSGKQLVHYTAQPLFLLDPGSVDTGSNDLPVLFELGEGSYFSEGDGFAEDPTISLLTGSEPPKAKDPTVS
ETV6, sequence (P41212 whole entry): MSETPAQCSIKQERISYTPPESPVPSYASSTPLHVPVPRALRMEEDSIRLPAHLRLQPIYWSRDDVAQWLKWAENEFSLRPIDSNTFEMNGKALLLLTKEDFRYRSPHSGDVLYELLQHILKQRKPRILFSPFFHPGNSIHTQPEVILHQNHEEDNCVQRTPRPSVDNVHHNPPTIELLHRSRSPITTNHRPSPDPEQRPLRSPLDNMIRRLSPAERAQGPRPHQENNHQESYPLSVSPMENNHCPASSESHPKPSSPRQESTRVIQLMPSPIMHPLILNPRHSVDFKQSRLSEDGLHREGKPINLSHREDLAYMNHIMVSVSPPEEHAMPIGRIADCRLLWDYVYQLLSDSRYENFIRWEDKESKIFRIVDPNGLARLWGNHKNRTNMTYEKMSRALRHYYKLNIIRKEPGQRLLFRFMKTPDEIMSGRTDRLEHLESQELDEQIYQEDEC
ELF4, sequence (Q99607 whole entry): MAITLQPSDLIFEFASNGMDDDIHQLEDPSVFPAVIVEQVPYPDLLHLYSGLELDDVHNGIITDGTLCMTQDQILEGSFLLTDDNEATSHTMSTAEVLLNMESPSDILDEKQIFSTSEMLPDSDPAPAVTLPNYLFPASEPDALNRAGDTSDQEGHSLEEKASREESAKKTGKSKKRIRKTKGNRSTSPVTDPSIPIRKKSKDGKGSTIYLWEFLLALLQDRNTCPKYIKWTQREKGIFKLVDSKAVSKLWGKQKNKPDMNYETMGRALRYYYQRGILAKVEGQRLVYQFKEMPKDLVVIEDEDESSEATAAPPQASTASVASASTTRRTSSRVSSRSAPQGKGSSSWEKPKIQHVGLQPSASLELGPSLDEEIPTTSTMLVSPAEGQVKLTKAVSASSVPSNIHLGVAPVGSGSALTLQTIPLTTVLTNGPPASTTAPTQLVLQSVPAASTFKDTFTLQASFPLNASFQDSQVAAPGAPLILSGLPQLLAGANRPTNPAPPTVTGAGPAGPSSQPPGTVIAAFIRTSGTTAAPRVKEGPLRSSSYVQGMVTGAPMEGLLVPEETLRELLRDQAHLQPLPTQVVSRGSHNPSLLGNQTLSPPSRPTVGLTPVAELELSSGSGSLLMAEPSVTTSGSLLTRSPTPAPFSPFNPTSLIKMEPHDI
ETV1, sequence (P50549 whole entry): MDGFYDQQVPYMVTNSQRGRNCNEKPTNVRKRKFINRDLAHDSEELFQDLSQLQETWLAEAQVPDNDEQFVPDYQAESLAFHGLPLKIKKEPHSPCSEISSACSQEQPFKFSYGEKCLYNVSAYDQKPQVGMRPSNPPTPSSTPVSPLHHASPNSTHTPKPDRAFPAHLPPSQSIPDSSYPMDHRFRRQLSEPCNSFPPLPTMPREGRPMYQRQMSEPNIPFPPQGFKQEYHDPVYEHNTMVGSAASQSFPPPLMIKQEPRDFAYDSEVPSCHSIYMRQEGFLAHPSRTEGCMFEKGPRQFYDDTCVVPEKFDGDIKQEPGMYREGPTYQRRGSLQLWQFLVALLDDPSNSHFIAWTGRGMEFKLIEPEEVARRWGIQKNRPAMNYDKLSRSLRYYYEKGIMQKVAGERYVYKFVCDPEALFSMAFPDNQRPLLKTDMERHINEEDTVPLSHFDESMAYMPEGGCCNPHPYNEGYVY

For the sequence ATATCG, the binding signal is 1.1 fold enrichment (6-mer frequency, TF over GST control) in the assay with FEV; 1.16 fold enrichment (6-mer frequency, TF over GST control) with ETV5; 1.14 fold enrichment (6-mer frequency, TF over GST control) in the assay with HSF1; 1.07 fold enrichment (6-mer frequency, TF over GST control) with SPIC; 1.22 fold enrichment (6-mer frequency, TF over GST control) with ELF4; 1.21 fold enrichment (6-mer frequency, TF over GST control) with ELK4. The binding signal is 1.18 fold enrichment (6-mer frequency, TF over GST control) with ETV2; 1.02 fold enrichment (6-mer frequency, TF over GST control) with ELF3; 1.07 fold enrichment (6-mer frequency, TF over GST control) with CRX; 1.22 fold enrichment (6-mer frequency, TF over GST control) with ETV1; 1.23 fold enrichment (6-mer frequency, TF over GST control) with ERF; 1.23 fold enrichment (6-mer frequency, TF over GST control) in the assay with ETV3L. Besides, the binding signal in the assay with ETS2 is 1.17 fold enrichment (6-mer frequency, TF over GST control); in the assay with SPDEF it was 1.26 fold enrichment (6-mer frequency, TF over GST control); with ETV7, 1.16 fold enrichment (6-mer frequency, TF over GST control); in the assay with ELF5 it was 1.1 fold enrichment (6-mer frequency, TF over GST control); with ETV3 it was 1.14 fold enrichment (6-mer frequency, TF over GST control); with ETV6, 1.09 fold enrichment (6-mer frequency, TF over GST control).
